Cav32 inh – inhibitors of human Cav3.2 T-type calcium channel; actives 4% (n = 100,000); O95180; B-score at 10 µM; Cav3.2-expressing cells, Fluo-4 calcium fluorescence FDSS; stronger effect = lower value; AID 449739;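 active = single-dose well whose peak fluorescence ratio is a statistical outlier from its plate by either plate-standardised score or position-corrected B-score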
Target sequence (O95180 whole entry, looked up): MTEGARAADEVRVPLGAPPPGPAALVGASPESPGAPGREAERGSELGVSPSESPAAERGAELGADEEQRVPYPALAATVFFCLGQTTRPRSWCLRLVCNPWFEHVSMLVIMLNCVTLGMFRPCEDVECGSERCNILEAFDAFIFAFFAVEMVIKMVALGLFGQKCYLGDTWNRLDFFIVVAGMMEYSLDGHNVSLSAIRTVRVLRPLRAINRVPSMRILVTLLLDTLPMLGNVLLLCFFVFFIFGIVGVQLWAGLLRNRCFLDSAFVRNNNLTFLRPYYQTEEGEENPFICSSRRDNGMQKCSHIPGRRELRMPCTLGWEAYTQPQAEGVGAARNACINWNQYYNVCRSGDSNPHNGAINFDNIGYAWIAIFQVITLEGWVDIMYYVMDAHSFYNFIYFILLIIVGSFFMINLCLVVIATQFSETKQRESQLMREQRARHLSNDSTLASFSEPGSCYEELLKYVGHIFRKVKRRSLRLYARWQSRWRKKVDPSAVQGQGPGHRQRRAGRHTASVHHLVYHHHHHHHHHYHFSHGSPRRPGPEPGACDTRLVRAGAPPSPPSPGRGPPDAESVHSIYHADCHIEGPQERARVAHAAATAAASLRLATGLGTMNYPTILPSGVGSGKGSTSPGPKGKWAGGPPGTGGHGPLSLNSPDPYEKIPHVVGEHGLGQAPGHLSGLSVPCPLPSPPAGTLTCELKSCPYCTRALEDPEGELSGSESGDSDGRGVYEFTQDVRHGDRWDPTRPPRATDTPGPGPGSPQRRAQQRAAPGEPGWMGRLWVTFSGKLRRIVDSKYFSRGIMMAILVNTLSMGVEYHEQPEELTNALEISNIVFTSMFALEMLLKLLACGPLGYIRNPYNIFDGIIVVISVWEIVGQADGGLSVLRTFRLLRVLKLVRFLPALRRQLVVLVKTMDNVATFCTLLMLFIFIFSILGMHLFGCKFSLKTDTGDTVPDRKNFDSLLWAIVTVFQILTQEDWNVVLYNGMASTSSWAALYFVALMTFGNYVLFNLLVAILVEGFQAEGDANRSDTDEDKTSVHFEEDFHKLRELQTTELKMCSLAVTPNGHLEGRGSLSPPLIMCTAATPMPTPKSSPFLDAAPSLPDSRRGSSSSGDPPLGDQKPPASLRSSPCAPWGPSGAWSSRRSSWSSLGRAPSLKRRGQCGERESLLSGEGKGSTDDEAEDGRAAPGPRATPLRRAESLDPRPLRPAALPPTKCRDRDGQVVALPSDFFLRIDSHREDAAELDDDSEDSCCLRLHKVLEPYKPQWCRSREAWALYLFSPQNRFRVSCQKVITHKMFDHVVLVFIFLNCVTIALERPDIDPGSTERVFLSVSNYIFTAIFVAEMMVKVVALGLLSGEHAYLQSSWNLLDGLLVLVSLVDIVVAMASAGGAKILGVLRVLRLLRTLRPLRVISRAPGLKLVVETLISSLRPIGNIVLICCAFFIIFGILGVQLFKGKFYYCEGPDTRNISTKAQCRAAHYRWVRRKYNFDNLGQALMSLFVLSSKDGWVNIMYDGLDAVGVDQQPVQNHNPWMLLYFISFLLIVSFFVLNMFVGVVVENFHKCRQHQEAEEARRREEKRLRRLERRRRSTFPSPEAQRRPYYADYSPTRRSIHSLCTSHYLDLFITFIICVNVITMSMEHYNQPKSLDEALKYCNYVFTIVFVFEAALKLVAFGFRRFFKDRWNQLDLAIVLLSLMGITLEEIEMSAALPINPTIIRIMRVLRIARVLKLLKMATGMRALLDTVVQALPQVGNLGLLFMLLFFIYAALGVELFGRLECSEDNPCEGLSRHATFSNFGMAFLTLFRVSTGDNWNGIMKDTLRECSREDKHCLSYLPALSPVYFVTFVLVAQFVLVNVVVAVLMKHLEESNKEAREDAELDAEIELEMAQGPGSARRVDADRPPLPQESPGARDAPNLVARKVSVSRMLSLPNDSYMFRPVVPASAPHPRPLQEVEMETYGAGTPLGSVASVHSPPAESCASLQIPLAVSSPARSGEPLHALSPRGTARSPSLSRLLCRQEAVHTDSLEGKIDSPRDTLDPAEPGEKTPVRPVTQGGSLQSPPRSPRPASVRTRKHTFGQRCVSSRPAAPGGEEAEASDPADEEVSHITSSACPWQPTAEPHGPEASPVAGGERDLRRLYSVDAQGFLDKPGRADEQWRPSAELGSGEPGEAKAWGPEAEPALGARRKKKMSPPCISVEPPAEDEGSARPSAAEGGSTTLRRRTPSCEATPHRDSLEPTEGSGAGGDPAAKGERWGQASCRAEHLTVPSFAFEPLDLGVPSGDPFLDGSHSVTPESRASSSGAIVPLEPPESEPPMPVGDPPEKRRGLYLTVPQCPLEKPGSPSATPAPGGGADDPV
PostGolgi ctrl – inhibits growth of the yeast control strain; efflux-deficient yeast background strain, growth absorbance A615, 16 h; inhibition, % at 10 µM; actives 5% (n = 98,000); AID 738
PostGolgi yeast – growth inhibition of a yeast mutant, post-Golgi transport screen. post-Golgi transport phenotypic cell assay. inhibition, % at 10 µM. actives 0.9% (n = 98,000);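 note: yeast cells grown in 1536-well plates; yeast grown about 18 h at 30C before absorbance read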
Pyk2 oligo antag – Pyk2 (human) oligomerization antagonism; AID 1347419; Q14289; actives 0.83% (n = 99,000); Q293 cells, Pyk2 FERM NanoBiT luminescence; stronger effect = lower value; z-score (the deposit names both 25 µM and 10 µM);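 active = Z-score of -3 or lower, scaled per plate to the spread of control and sample wells; inactive = z-score above -3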;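 note: negative z-score means lost luminescence so less FERM oligomerization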
Starred values were filed as active, the others as inactive; . = no result shown. In the library only some 8% were active in any assay of this set; here they are far more common. Cut-off read from the data, not from the text of the source, unless noted: active = inhibition above about 30%; inactive = the rest.

SMILES	Cav32 inh	PostGolgi ctrl	PostGolgi yeast	Pyk2 oligo antag
COC(=O)c1sccc1NC(=O)CSc1ccccc1NS(=O)(=O)c1ccc(Cl)cc1	-6*	22	21	-1.8
Cc1ccc(N2C(=O)N(CC(=O)NCc3ccc(Cl)cc3)C(=O)C2C)cc1 (configuration not stated)	-5.2*	17	5	0.21
Cc1cccc2cc(CN(Cc3nnnn3Cc3ccco3)C3CCCC3)c3nnnn3c12	.	43*	17	-0.64
CC1(C)CC(=O)C2=C(C1)N(Cc1cccnc1)C(=O)C2(NC(=O)c1ccc(F)cc1)C(F)(F)F (configuration not stated)	1.8	4	-3	4.9
CCCn1nc(NS(C)(=O)=O)c2cc3cccc(C)c3nc21	-1.2	36*	0	0.31
C=CCn1c2ccccc2c2nnc(SCN3C(=O)c4ccccc4C3=O)nc21	-0.3	28	39*	-2.4
COc1cc(/C=c2\sc3n(c2=O)CCCN=3)ccc1O	0.37	8	-8	-0.67
CON(C)c1nc(NCC(C)C)nc(OCC#N)n1	0.36	2	1	0.49
CC1OC(Oc2ccc3ccc(=O)oc3c2-c2c(O)ccc3cc(Oc4ccc5ccc(=O)oc5c4)c(=O)oc23)C(O)C(O)C1O (configuration not stated)	0.22	.	.	.
N#CC1=C(N)N2C(=C(C#N)C13CCN(Cc1ccccc1)CC3)Nc1ccccc12	0.049	30*	-20	-0.29
COc1ccc(N2CCN(Cc3nc(N)nc(Nc4ccc(C)c(Cl)c4)n3)CC2)cc1	-5.2*	15	0	-0.37
COC(C[C@H](O)C[C@H](O)[C@H](C)OCc1ccccc1)OC	0.48	.	.	.
O=C(NNc1ccc(C2CCCCC2)cc1)C(O)(c1ccccc1)c1cccs1 (configuration not stated)	-1.5	46*	15	-0.82
O=C(NCc1nc2ccccc2[nH]1)c1cccs1	0.44	15	-1	.
CCOC(=O)/C(C#N)=C\C=C1C=CN(C)C=C1	-4.8*	5	-20	0.02
CC1CCC(C(C)C)C(OC(=O)CSc2nc(N)cc(=O)[nH]2)C1 (configuration not stated)	-0.74	42*	-15	1.7
COc1ccc(OC)c(-c2nnc(-c3ccc(C)o3)o2)c1	-0.0047	6	-4	0.06
CCN(CC)S(=O)(=O)c1cccc(S(=O)(=O)c2cccc(S(=O)(=O)N(CC)CC)c2)c1	-5.3*	.	.	0.75
CC(=O)COc1ncn(-c2ccccc2)n1	-4.4*	0	10	0.74
CC(=O)N(Cc1ccc(F)cc1)C1=C(NCCc2ccccc2)C(=O)c2ccccc2C1=O	-2.7	31*	21	-3.2*
COC(=O)c1cc(OC)c(OC)cc1NC(=O)CSc1nnnn1Cc1ccccc1	-1.8	38*	-6	-0.64
O=C(CCSc1ccccc1)N1CCN(C(=O)c2ccco2)CC1	0.43	-1	-11	-1.2
COc1cccc(C2NC(=O)NC(C)=C2C(=O)Nc2cccc(C)c2C)c1 (configuration not stated)	-0.36	3	-2	0.69
C=C(C)COc1ccc(-c2[nH]ncc2-c2ccccc2)c(O)c1	-0.83	62*	45*	-2
COc1ccc2nc(SCC(=O)Nc3ccc(S(=O)(=O)Nc4nccc(C)n4)cc3)[nH]c2c1	1.2	6	-2	0.11
SMILES	Cav32 inh	PostGolgi ctrl	PostGolgi yeast	Pyk2 oligo antag
COc1ccc(Nc2ncc(C(=O)N3CCN(c4ccc(F)cc4)CC3)c3ccccc23)cc1	-5.9*	28	6	-0.82
Cc1ccc(-c2c3c(=O)n(C)c(=O)n(C)c3cn2N2CCOCC2)cc1	0.3	51*	-2	1.1
COC(=O)c1cn(-c2ccccc2)nc1-c1ccncc1	0.41	-2	-4	0.9
O=C(NC1CC1)C1=C[C@H](c2ccc(C(F)(F)F)cc2)C[C@H](OCc2ccc(CO)cc2)O1	1.3	.	.	.
COCCn1c(SCC(=O)Nc2ccc(Cl)cn2)nc2ccccc21	-2.2	10	-1	-1.8
Clc1ccc(-c2cc(COc3ccc4ccccc4c3)no2)cc1	.	5	-2	0.73
NC(=O)N1c2ccccc2C=Cc2ccccc21	1.4	.	.	.
C=C(C)COc1ccc(-c2[nH]ncc2Oc2ccccc2OCC)c(O)c1	-0.46	19	49*	1.1
COc1ccc(N2CCN(C(=O)CC(NC(N)=O)c3cccc(Oc4ccccc4)c3)CC2)cc1 (configuration not stated)	-5.5*	13	10	-0.25
Cc1noc(C)c1CSc1nc2ccccc2c(=O)n1-c1ccccc1	-2	18	-6	-0.85
CN1CCN(C(=O)C2=C[C@H](c3ccccc3)C[C@H](OCc3ccc(CO)cc3)O2)CC1	-2.5	.	.	.
COc1ccc2c(c1)C1(Nc3ccccc3-c3nc4ccccc4n31)C(=O)N2C (configuration not stated)	0.24	2	0	-3.1*
O=S(=O)(Nc1nc2ccccc2[nH]1)c1ccccc1	0.0097	-3	-3	0.58
O=C(CC(=O)c1cc(Cl)ccc1O)c1ccccc1	-1.2	42*	90*	-1.4
COCCN1Cc2cccc(C(=O)NC(C)c3cccs3)c2C1=O (configuration not stated)	1	0	-4	-0.48
CC(C(=O)Nc1ncn[nH]1)N1C(=O)c2ccccc2C1=O (configuration not stated)	0.12	.	.	0
CC(C)N(Cc1nc(-c2ccc(Cl)cc2)no1)C(=O)C(c1ccccc1)c1ccccc1	-4.3*	20	0	-1.2
O=C1c2ccccc2C(=O)N1CCN1CCCCC1	.	5	0	-0.01
CCO[C@H]1OC(C(=O)O)=C[C@@H](c2ccc3c(c2)OCO3)[C@@H]1CCCO	0.3	.	.	.
Clc1ccc(Cn2nnc(-c3ccc(CN4CCOCC4)cc3)n2)cc1	.	51*	82*	0.34
O=C(CCCCCN1C(=O)c2ccccc2C1=O)Nc1ccc(F)cc1	-0.34	.	.	1.6
Oc1c(Cl)cc(Cl)cc1C=Nc1ccc(Br)cc1	-7.6*	14	-22	-0.4
CC(C)(C)[C@H]1C=C(C(=O)Nc2ccccc2)O[C@@H](OCCCCO)C1	1.2	.	.	.
COC(=O)C1=C(N)c2c(F)cccc2C1(C#N)c1ccc(F)cc1 (configuration not stated)	-5.6*	24	3	-2
CC1(C)Cc2c(C#N)c(N3CCN(C(=O)c4ccco4)CC3)nc(Cc3ccccc3)c2CO1	-4.6*	17	3	-1.8
CCCC(=O)N1CCN(S(=O)(=O)c2cc(Cl)ccc2OC)CC1	0.24	32*	3	1.4
O=C(Nc1cc(Cl)cc(Cl)c1)C(NCCO)c1ccccc1 (configuration not stated)	0.031	1	7	-0.39

Source: PubChem BioAssay (several laboratories)
